# Test results published in the antibiotic and cytotoxicity screens of Wong et al. (2023).
# The whole screen tested about 39,000 compounds, of which about 1,500 (3.8%) were called active. Only a selection was taken, and actives are over-represented in it overall.
# Tested on: HSkMC (human skeletal muscle cells)
# Assay: cytotoxicity call (relative viability < 0.9)
# Details: 10 µM
row,SMILES,cytotoxicity call
1,C=C1C2CCC3(C)C(c4ccoc4)OC(=O)CC13OC1CC(=O)C(C)(C)C(C(O)C(=O)OC)C12C (stereo not given),inactive
2,COc1ccccc1C(=O)Nc1ccc2c(c1)C(=O)N(C)[C@@H]1CC[C@@H](CC(=O)NCc3ccc(Cl)c(Cl)c3)O[C@H]1CO2,active
3,C[C@@H]1CCCCO[C@H](CN(C)S(=O)(=O)c2cccs2)[C@H](C)CN([C@H](C)CO)C(=O)c2cc(NS(C)(=O)=O)ccc2O1,inactive
4,O=C1CN(S(=O)(=O)Cc2ccccc2)C[C@@H]2[C@@H](c3ccc(C#Cc4cccc(F)c4)cc3)[C@@H](CO)N12,active
5,Cc1ccc(S(=O)(=O)Nc2ccc3c(c2)C(=O)N([C@@H](C)CO)C[C@@H](C)[C@@H](CN(C)Cc2ccc(Cl)c(Cl)c2)O3)cc1,active
6,C[C@@H]1CCCCO[C@@H](CN(C)C(=O)NC2CCCCC2)[C@H](C)CN([C@H](C)CO)C(=O)c2cc(NC(=O)Cc3ccccc3)ccc2O1,inactive
7,O=C1OCc2cc(-n3cnnn3)ccc21,inactive
8,Cc1noc(C)c1S(=O)(=O)N(C)C[C@H]1Oc2ccc(NC(=O)Nc3ccc4c(c3)OCO4)cc2C(=O)N([C@H](C)CO)C[C@@H]1C,inactive
9,COc1ccc(CN(C)C[C@@H]2Oc3ccc(NC(=O)Nc4cccc5ccccc45)cc3CC(=O)N([C@H](C)CO)C[C@@H]2C)cc1,inactive
10,C[C@@H]1CN([C@@H](C)CO)C(=O)c2cc(NC(=O)Nc3ccc(C(F)(F)F)cc3)ccc2O[C@@H]1CN(C)Cc1ccc(C(F)(F)F)cc1,active
11,C[C@H](NC(=O)C[C@@H]1C[C@@H]2c3cc(NC(=O)Nc4ccc(C(F)(F)F)cc4)ccc3O[C@@H]2[C@@H](CO)O1)c1ccccc1,inactive
12,Cc1coc(C)c1C(=O)O[C@@H]1O[C@@H](C)[C@H](O)[C@@H](O)[C@H]1O,active
13,C[C@@H]1CN([C@H](C)CO)C(=O)Cc2cc(NS(=O)(=O)c3ccccc3)ccc2O[C@H]1CN(C)Cc1ccc(-c2ccccc2)cc1,active
14,C[C@@H]1CN([C@H](C)CO)C(=O)Cc2cc(NC(=O)Nc3ccc(C(F)(F)F)cc3)ccc2O[C@H]1CN(C)S(=O)(=O)c1ccc(Cl)cc1,active
15,C[C@H]1CN([C@@H](C)CO)C(=O)Cc2cc(NC(=O)Cc3cn(C)c4ccccc34)ccc2O[C@H]1CN(C)Cc1ccc(Cl)c(Cl)c1,active
16,C[C@H]1CCCCO[C@@H](CN(C)C(=O)c2ccccc2)[C@@H](C)CN([C@@H](C)CO)C(=O)c2cc(NC(=O)Nc3ccc(C(F)(F)F)cc3)ccc2O1,inactive
17,C[C@H](CO)N1C[C@H](C)[C@H](CN(C)C(=O)Nc2cccc3ccccc23)OCCCC[C@H](C)Oc2ccc(NS(C)(=O)=O)cc2C1=O,inactive
18,C[C@H](CO)N1C[C@H](C)[C@@H](CN(C)CC2CCCCC2)OCCCC[C@H](C)Oc2ccc(NC(=O)Nc3ccc(C(F)(F)F)cc3)cc2C1=O,active
19,COc1ccc(S(=O)(=O)Nc2ccc3c(c2)C(=O)N([C@H](C)CO)C[C@H](C)[C@@H](CN(C)Cc2ccc(Cl)c(Cl)c2)OCCCC[C@@H](C)O3)cc1,inactive
20,COCC#Cc1ccc([C@@H]2[C@H]3CN(C(=O)CN4CCOCC4)CC(=O)N3[C@H]2CO)cc1,inactive

row,SMILES,cytotoxicity call
1,COc1cccc(C#Cc2ccc3c(c2)O[C@@H](CN(C)C(=O)c2ccccn2)[C@H](C)CN([C@H](C)CO)S3(=O)=O)c1,inactive
2,C[C@H]1CN([C@@H](C)CO)C(=O)Cc2cc(NC(=O)Nc3ccc4c(c3)OCO4)ccc2O[C@H]1CN(C)Cc1ccc(-c2ccccc2)cc1,inactive
3,Cc1noc(C)c1NC(=O)Nc1cccc2c1O[C@@H](CN(C)S(=O)(=O)c1ccccc1)[C@H](C)CN([C@@H](C)CO)C2=O,inactive
4,O=C(NCC1CC1)c1cc2c(c(-c3cccc(-c4ccccc4F)c3)n1)[C@@H](CCO)N(C(=O)CC1CC1)C2,inactive
5,C[C@@H]1CN([C@H](C)CO)C(=O)c2cccc(NS(=O)(=O)c3ccc(F)cc3)c2O[C@@H]1CN(C)C(=O)Nc1ccc(C(F)(F)F)cc1,inactive
6,COc1cccc(OCc2ccc(Cn3nc(NC(=O)NCc4ccc(F)cc4)c4ccccc43)cc2)c1,inactive
7,O=C1O[C@H](c2ccccc2)[C@H](c2ccccc2)N2[C@H]1[C@@H](C(=O)N1CCCCCCC1)[C@]1(C(=O)Nc3ccccc31)[C@H]2c1ccc(O)cc1,active
8,CC(C)NC(=O)Nc1ccc2c(c1)C(=O)N([C@H](C)CO)C[C@H](C)[C@H](CN(C)C(=O)Nc1cccc3ccccc13)OCCCC[C@H](C)O2,inactive
9,Cc1ccc(S(=O)(=O)Nc2ccc3c(c2)CC(=O)N([C@@H](C)CO)C[C@H](C)[C@H](CN(C)Cc2ccc(Cl)c(Cl)c2)O3)cc1,active
10,C=CCOC(=O)[C@@H]1[C@@H]2C=C[C@]3(O2)[C@H](C(=O)N(CC=C)Cc2ccccc2)N(c2cccc(Cl)c2CO)C(=O)[C@@H]13,inactive
11,C[C@@H]1CN([C@@H](C)CO)C(=O)c2cc(NC(=O)Cc3ccccc3)ccc2O[C@@H]1CN(C)C(=O)Nc1ccc(C(F)(F)F)cc1,inactive
12,COc1ccc(NC(=O)Nc2ccc3c(c2)C(=O)N([C@H](C)CO)C[C@H](C)[C@@H](CN(C)Cc2ccc(Cl)c(Cl)c2)OCCCC[C@H](C)O3)cc1,inactive
13,C[C@@H]1CCCCO[C@H](CN(C)S(=O)(=O)c2ccc(Cl)cc2)[C@H](C)CN([C@H](C)CO)C(=O)c2cc(NS(=O)(=O)c3ccccc3)ccc2O1,inactive
14,CN1CCCN=C1C=Cc1cccs1.O=C(O)c1cc2ccccc2c(Cc2c(O)c(C(=O)O)cc3ccccc23)c1O,inactive
15,C[C@H](CO)N1C[C@H](C)[C@H](CN(C)CC2CCOCC2)Oc2cc(C#Cc3ccccc3F)ccc2S1(=O)=O,inactive
16,C[C@H]1CN([C@@H](C)CO)C(=O)c2cc(NC(=O)Nc3ccc(C(F)(F)F)cc3)ccc2O[C@@H]1CN(C)Cc1ccc2c(c1)OCO2,active
17,COc1ccc2c3c(n(c2c1)C)[C@H](CO)N(C[C@]13CN(C1)C(=O)CN(C)C)C(=O)CN(C)C,inactive
18,CO[C@@H]1CN(C)C(=O)c2cc(NC(=O)C3CC3)ccc2OC[C@H](C)N(C(=O)Cc2ccccn2)C[C@@H]1C,inactive
19,Cc1noc(C)c1S(=O)(=O)Nc1ccc2c(c1)CC(=O)N([C@@H](C)CO)C[C@H](C)[C@@H](CN(C)Cc1ccc(-c3ccccc3)cc1)O2,inactive
20,C[C@@H]1CN([C@@H](C)CO)C(=O)c2cccc(NC(=O)c3ccc(-c4nccs4)cc3)c2O[C@H]1CN(C)Cc1ccc(C(F)(F)F)cc1,inactive

row,SMILES,cytotoxicity call
1,COc1ccc(NC(=O)Nc2ccc3c(c2)CC(=O)N([C@@H](C)CO)C[C@@H](C)[C@H](CN(C)Cc2ccc(C(F)(F)F)cc2)O3)cc1,inactive
2,O=C(C[C@H]1C[C@@H]2c3cc(NC(=O)Nc4ccc(C(F)(F)F)cc4)ccc3O[C@@H]2[C@H](CO)O1)NCc1ccc(Cl)cc1,inactive
3,C[C@@H]1CCCCO[C@H](CN(C)Cc2ccc(Cl)c(Cl)c2)[C@@H](C)CN([C@@H](C)CO)C(=O)c2cc(NC(=O)c3ccccc3)ccc2O1,inactive
4,C[C@@H]1CCCCO[C@@H](CN(C)S(=O)(=O)c2cn(C)cn2)[C@@H](C)CN([C@@H](C)CO)C(=O)c2cc(NS(=O)(=O)c3cccs3)ccc2O1,inactive
5,Cc1noc(C)c1NC(=O)N(C)C[C@@H]1OCCCC[C@@H](C)Oc2ccc(NC(=O)Nc3cccc4ccccc34)cc2C(=O)N([C@H](C)CO)C[C@@H]1C,inactive
6,C[C@@H]1CN([C@@H](C)CO)C(=O)c2cc(NS(=O)(=O)c3ccc(Cl)cc3)ccc2O[C@H]1CN(C)Cc1ccc(Cl)c(Cl)c1,active
7,C[C@@H]1CN([C@H](C)CO)C(=O)Cc2cc(NC(=O)Nc3cccc4ccccc34)ccc2O[C@H]1CN(C)Cc1ccncc1,inactive
8,COc1ccc2c3c(n(c2c1)C)[C@@H](CO)N(C[C@]13CN(Cc2cccc(c2)F)C1)C(=O)C1CCOCC1,active
9,O=C1N(Cc2ccccc2)Cc2ccccc2[C@H]2OC(c3ccc(OCCCO)cc3)=N[C@@]12CCS(=O)(=O)c1ccccc1,inactive
10,Nc1nc(Cl)nc2c1ncn2[C@H]1C[C@@H](O)[C@@H](CO)O1,inactive
11,C[C@H]1CN([C@@H](C)CO)C(=O)c2cc(NC(=O)Cc3cn(C)c4ccccc34)ccc2O[C@@H]1CN(C)S(C)(=O)=O,inactive
12,Cc1n[nH]c(N/N=C/c2ccccn2)nc1=O,active
13,C[C@@H]1CN([C@@H](C)CO)C(=O)Cc2cc(NC(=O)Nc3ccc(C(F)(F)F)cc3)ccc2O[C@@H]1CN(C)Cc1ccc(C(F)(F)F)cc1,active
14,C[C@@H]1CN([C@@H](C)CO)S(=O)(=O)c2ccc(C#CCC3CCCC3)cc2O[C@@H]1CN(C)C(=O)c1cnccn1,inactive
15,C[C@@H]1CN([C@H](C)CO)C(=O)Cc2cc(NC(=O)Nc3ccccc3)ccc2O[C@@H]1CN(C)C(=O)Nc1cccc2ccccc12,inactive
16,Cc1cc(=O)oc2cc(O[C@H]3O[C@@H](CO)[C@@H](O)[C@@H](O)[C@@H]3O)ccc12,inactive
17,Cc1cnc2c(c1NCCN(C)C)c(=O)n(C)c(=O)n2C,inactive
18,C[C@H]1CN([C@@H](C)CO)C(=O)c2cc(NC(=O)Nc3ccc(F)cc3)ccc2O[C@H]1CN(C)Cc1ccc(C(F)(F)F)cc1,inactive
19,Cc1ccc2c(c1)c1nc3ccccc3nc1n2Cc1ccccc1,inactive
20,O=C(c1ccccc1Cl)c1cccnc1-c1nnn(Cc2cc(C(F)(F)F)cc(C(F)(F)F)c2)c1-c1ccncc1,active
